# Assay results as given in PubChem BioAssay (NCATS).
# Records with an inconclusive call do not appear. Entries that show only a call come without a potency. Unmarked numbers belong to inactive results. Active and inactive are the calls of the source. The call rests on the fitted dose curve; in most records, active means well fitted curve in the direction sought with a large enough effect; inconclusive means small, poorly fitted or top-dose-only effect, or another doubt; inactive means no such curve, though single readings can be large; an effect the other way counts as inactive or inconclusive.
# Columns and labels:
# CRL-7250 = normal cell line; assay: Cytotoxic Profiling of Annotated Libraries Using Quantitative High-Throughput Screening (AID 1296008); details: Five cell lines viability, CellTiter-Glo ATP luminescence, 48-72 h; max response: stronger effect = lower value; further: nearly all actives have a fitted effect of over 60% in size; further: potency means the concentration at half of the fitted maximal effect
# Summary of the method: (§1)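 Cells exposed to compounds for 48 or 72 hr at 37 degrees Celsius. Viability read as ATP-coupled luminescence with CellTiter-Glo after 10 min at room temperature.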
# HEK293 = assay: as above; details: Five cell lines viability, CellTiter-Glo ATP luminescence, 48-72 h; max response: stronger effect = lower value
# Summary of the method: as §1
# HaCat [1] = assay: as above; details: Five cell lines viability, CellTiter-Glo ATP luminescence, 48-72 h; max response: stronger effect = lower value
# Summary of the method: as §1
# KB-3-1 = assay: as above; details: Five cell lines viability, CellTiter-Glo ATP luminescence, 48-72 h; max response: stronger effect = lower value
# Summary of the method: as §1
# NIH3T3 = assay: as above; details: Five cell lines viability, CellTiter-Glo ATP luminescence, 48-72 h; max response: stronger effect = lower value
# Summary of the method: as §1
# HACAT [2] = assay: qHTS assay to identify novel small-molecules to repurpose for Merkel cell carcinoma treatment (AID 1296009); details: MCC and control cell lines, CellTiter-Glo viability, 72 h; at 44.8 µM (top of the series) unless noted; further: nearly all actives have a fitted effect of over 60% in size
# Summary of the method: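 Cells were treated for 72 hr at 37 degree celsius with compounds in 8- or 11-point dose response. Viability was read by CellTiter-Glo luminescence, normalized to no-cell (cytotoxicity) and DMSO controls.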
# C33A = assay: Primary qHTS to identify gynecologic anti-cancer compounds using libraries of approved drugs and bioactive compounds (AID 1345084); details: Gynecologic cancer cell panel viability, ATPlite luminescence, 48 h; series mostly up to 57.5 µM; further: nearly all actives have a fitted effect of over 55% in size
# Summary of the method: (§2)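 Cell viability after 48 h drug treatment, ATPlite luminescence readout; five doses.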
# CAOV3 = assay: as above; details: Gynecologic cancer cell panel viability, ATPlite luminescence, 48 h; series mostly up to 57.5 µM
# Summary of the method: as §2
# CASKI = assay: as above; details: Gynecologic cancer cell panel viability, ATPlite luminescence, 48 h; series mostly up to 57.5 µM
# Summary of the method: as §2
# Es-2 = assay: as above; details: Gynecologic cancer cell panel viability, ATPlite luminescence, 48 h; series mostly up to 57.5 µM
# Summary of the method: as §2
# HeLa = assay: as above; details: Gynecologic cancer cell panel viability, ATPlite luminescence, 48 h; series mostly up to 57.5 µM
# Summary of the method: as §2
# Hek293T = assay: as above; details: Gynecologic cancer cell panel viability, ATPlite luminescence, 48 h, control line for the selectivity index; series mostly up to 57.5 µM
# Summary of the method: as §2
# JEG-3 = assay: as above; details: Gynecologic cancer cell panel viability, ATPlite luminescence, 48 h; series mostly up to 57.5 µM
# Summary of the method: as §2
compound,measurement,setting,value
C=C1CCC2(C(=O)OC3OC(CO)C(O)C(O)C3O)CCC3(C)C(=CCC4C5(C)CCC(OC6OC(CO)C(OC7OC(C)C(O)C(O)C7O)C(OC7OCC(O)C(O)C7O)C6O)C(C)(C)C5CCC43C)C2C1 (stereo unspecified),max response,CRL-7250,4.25%
same,max response,HEK293,-4.7%
same,outcome,HaCat [1],inactive
same,max response,KB-3-1,3.47%
same,max response,NIH3T3,-2.38%
same,outcome,HACAT [2],inactive [at 9.27 µM]
same,"activity change, negative = cytotoxicity",C33A,5.83% [at 11.6 µM]
same,"activity change, negative = cytotoxicity",CAOV3,1.68% [at 11.6 µM]
same,"activity change, negative = cytotoxicity",CASKI,-6.54% [at 11.6 µM]
same,"activity change, negative = cytotoxicity",Es-2,-3.02% [at 11.6 µM]
same,"activity change, negative = cytotoxicity",HeLa,11.1% [at 11.6 µM]
same,"activity change, negative = cytotoxicity",Hek293T,6.11% [at 11.6 µM]
same,"activity change, negative = cytotoxicity",JEG-3,12.2% [at 11.6 µM]
C=Cc1ccc(O[C@@H]2O[C@H](CO[C@@H]3O[C@@H](C)[C@H](O)[C@@H](O)[C@H]3O)[C@@H](O)[C@H](O)[C@H]2O)cc1,max response,CRL-7250,-5.44%
same,max response,HEK293,-5.77%
same,outcome,HaCat [1],inactive
same,max response,KB-3-1,6.98%
same,max response,NIH3T3,-1.18%
same,outcome,HACAT [2],inactive [at 17.4 µM]
same,Potency,C33A,inactive
same,Potency,CAOV3,inactive
same,outcome,CASKI,inactive
same,Potency,Es-2,inactive
same,Potency,HeLa,inactive
same,Potency,Hek293T,inactive
same,Potency,JEG-3,inactive
COC(=O)[C@]1(C)CCC[C@@]2(C)C(=O)CC[C@H]3C(=O)C=C(CC[C@@H]21)C3O (stereo partly specified),max response,CRL-7250,-8.93%
same,max response,HEK293,-5.09%
same,outcome,HaCat [1],inactive
same,max response,KB-3-1,-0.869%
same,max response,NIH3T3,1.41%
same,outcome,HACAT [2],inactive
same,Potency,C33A,inactive
same,Potency,CAOV3,inactive
same,outcome,CASKI,inactive
same,Potency,Es-2,inactive
same,Potency,HeLa,inactive
same,Potency,Hek293T,inactive
same,Potency,JEG-3,inactive
COc1c(C)c(OCC(O)C(C)(C)O)cc2c1CNC2=O (stereo unspecified),max response,CRL-7250,2.44%
same,max response,HEK293,-3.96%
same,outcome,HaCat [1],inactive
same,max response,KB-3-1,5.28%
same,max response,NIH3T3,-1.72%
same,outcome,HACAT [2],inactive
same,Potency,C33A,inactive
same,Potency,CAOV3,inactive
same,outcome,CASKI,inactive
same,Potency,Es-2,inactive
same,Potency,HeLa,inactive
same,Potency,Hek293T,inactive
same,Potency,JEG-3,inactive
C[C@@H]1O[C@@H](OC2C(CO)OC(OCC3OC(OC(=O)[C@]45CCC(C)(C)CC4C4=CCC6[C@@]7(C)CC[C@@H](O)[C@](C)(C(=O)O)C7CC[C@@]6(C)[C@]4(C)CC5)C(O)C(O)C3O)C(O)C2O)[C@H](O)[C@H](O)[C@H]1O (stereo partly specified),outcome,CRL-7250,inactive
same,max response,HEK293,2.84%
same,outcome,HaCat [1],inactive
same,max response,KB-3-1,-3.25%
same,max response,NIH3T3,-0.476%
same,outcome,HACAT [2],inactive [at 9.27 µM]
same,"activity change, negative = cytotoxicity",C33A,1.71% [at 11.6 µM]
same,"activity change, negative = cytotoxicity",CAOV3,16.7% [at 11.6 µM]
same,"activity change, negative = cytotoxicity",CASKI,-0.233% [at 11.6 µM]
same,"activity change, negative = cytotoxicity",Es-2,-9.93% [at 11.6 µM]
same,"activity change, negative = cytotoxicity",HeLa,4.67% [at 11.6 µM]
same,"activity change, negative = cytotoxicity",Hek293T,5.6% [at 11.6 µM]
same,"activity change, negative = cytotoxicity",JEG-3,7.96% [at 11.6 µM]
CCC[C@H](N[C@@H](C)C(=O)N1[C@H](C(=O)O)C[C@@H]2CCCC[C@@H]21)C(=O)O,max response,CRL-7250,-2.24%
same,max response,HEK293,3.79%
same,outcome,HaCat [1],inactive
same,max response,KB-3-1,-5.15%
same,max response,NIH3T3,-10.2%
same,outcome,HACAT [2],inactive
same,Potency,C33A,inactive
same,Potency,CAOV3,inactive
same,outcome,CASKI,inactive
same,Potency,Es-2,inactive
same,Potency,HeLa,inactive
same,Potency,Hek293T,inactive
same,Potency,JEG-3,inactive
COc1ccc(CCc2nc3cc(-c4c(C)noc4C)ccc3n2C[C@H](C)N2CCOCC2)cc1Cl,max response,CRL-7250,-8.27%
same,Potency,HEK293,18.4 µM (active)
same,outcome,HaCat [1],inactive
same,max response,KB-3-1,-12.6%
same,outcome,NIH3T3,inactive
same,outcome,HACAT [2],inactive
same,Potency,C33A,inactive
same,Potency,CAOV3,inactive
same,outcome,CASKI,inactive
same,Potency,Es-2,inactive
same,Potency,HeLa,inactive
same,Potency,Hek293T,inactive
same,Potency,JEG-3,inactive
C[C@@H]1O[C@@H](O[C@H]2[C@@H]3C=CO[C@@H](O[C@@H]4O[C@H](CO)[C@@H](O)[C@H](O)[C@H]4O)[C@@H]3[C@@]3(CO)O[C@@H]23)[C@H](O)[C@H](OC(=O)/C=C/c2ccc(O)c(O)c2)[C@H]1O,max response,CRL-7250,2.8%
same,max response,HEK293,1.13%
same,outcome,HaCat [1],inactive
same,max response,KB-3-1,-0.915%
same,outcome,NIH3T3,inactive
same,outcome,HACAT [2],inactive [at 17.4 µM]
same,Potency,C33A,inactive
same,Potency,CAOV3,inactive
same,outcome,CASKI,inactive
same,Potency,Es-2,inactive
same,Potency,HeLa,inactive
same,Potency,Hek293T,inactive
same,Potency,JEG-3,inactive
C[C@H]1CCN2C[C@]34C[C@@]5(C(=O)Nc6c5ccc5c6OC=CC(C)(C)O5)C(C)(C)C3C[C@]12C(=O)N4C (stereo partly specified),outcome,CRL-7250,inactive
same,max response,HEK293,-13.2%
same,outcome,HaCat [1],inactive
same,max response,KB-3-1,-2.39%
same,max response,NIH3T3,3.63%
same,outcome,HACAT [2],inactive [at 17.4 µM]
same,Potency,C33A,inactive
same,Potency,CAOV3,inactive
same,outcome,CASKI,inactive
same,Potency,Es-2,inactive
same,Potency,HeLa,inactive
same,Potency,Hek293T,inactive
same,Potency,JEG-3,inactive
CC(O)CCc1ccc(O[C@@H]2O[C@H](CO)[C@@H](O)[C@H](O)[C@H]2O)cc1 (stereo partly specified),max response,CRL-7250,0.631%
same,max response,HEK293,3.66%
same,outcome,HaCat [1],inactive
same,max response,KB-3-1,2.69%
same,max response,NIH3T3,-0.367%
same,outcome,HACAT [2],inactive
same,Potency,C33A,inactive
same,Potency,CAOV3,inactive
same,outcome,CASKI,inactive
same,Potency,Es-2,inactive
same,Potency,HeLa,inactive
same,Potency,Hek293T,inactive
same,Potency,JEG-3,inactive
O=C(C1OC1/C=C/c1ccc2c(c1)OCO2)N1CCCCC1 (stereo unspecified),max response,CRL-7250,3.99%
same,max response,HEK293,-7.74%
same,outcome,HaCat [1],inactive
same,max response,KB-3-1,5.97%
same,max response,NIH3T3,-1.01%
same,outcome,HACAT [2],inactive
same,Potency,C33A,inactive
same,Potency,CAOV3,inactive
same,outcome,CASKI,inactive
same,Potency,Es-2,inactive
same,Potency,HeLa,inactive
same,Potency,Hek293T,inactive
same,Potency,JEG-3,inactive
O=C(O)c1ccncc1Nc1nn(CCN2CCC(F)(F)CC2)c2ccc(F)cc12,max response,CRL-7250,-22.9%
same,max response,HEK293,0.878%
same,outcome,HaCat [1],inactive
same,max response,KB-3-1,9.77%
same,max response,NIH3T3,1.4%
same,outcome,HACAT [2],inactive
same,Potency,C33A,inactive
same,Potency,CAOV3,inactive
same,outcome,CASKI,inactive
same,Potency,Es-2,inactive
same,Potency,HeLa,inactive
same,Potency,Hek293T,inactive
same,Potency,JEG-3,inactive
